Assay results as given in ChEMBL document CHEMBL3988442, “University of Dundee, Small-Polar-MMV Screening Library” (2021).
Out of some 48,000 compounds screened, about 13,000 (27%) showed an effect of 50% or more. Some of the results follow.

System: Wolbachia pipientis
Assay: Anti-Wolbachia Cell-Based Screen
Format: functional
Design: scale not given: in the data most compounds retested in dose-response had high values
Conditions: 5 µM

| SMILES | Percent Effect [%] |
| --- | --- |
| O=C1CCc2cc(C(=O)NCc3ccc(-n4cncn4)nc3)ccc2N1 | -4.762 |
| COc1ccc(F)cc1S(=O)(=O)NCC(c1cccn1C)N(C)C (stereo not drawn) | -20.36 |
| Cc1noc(C)c1CCC(=O)N[C@@H]1CC[C@@H](Oc2cccnc2)[C@@H]1O | 106.7 |
| Cn1cc(CN2CCc3ncnc(N4CCCC4)c3CC2)cn1 | 6.266 |
| Cc1ccc(CN2CCN(CC(=O)N(C)C)[C@@H]3CS(=O)(=O)C[C@@H]32)cc1C | 8.037 |
| Cc1ccc(S(=O)(=O)Cc2noc([C@@H]3C[C@@H](O)CN3C(C)C)n2)cc1 | -1.954 |
| Cc1noc(C(C)N2CCc3[nH]c4ccc(Cl)cc4c3C2)n1 (stereo not drawn) | 55.06 |
| CCN(Cc1ccccc1)c1ncnc2c(C)nn(CC)c12 | 90.55 |
| CCCc1nc(C)c(C(=O)NS(=O)(=O)c2ccc(C#N)cc2)s1 | 11.71 |
| CO[C@@H]1CN(c2ccccc2)S(=O)(=O)[C@@]12CCN(C)C2 | 121.6 |
| Cc1nn(C)c2cnn(CC(=O)NCCc3ccccc3)c12 | -4.573 |
| Cn1cc(S(=O)(=O)N2CCCC(Cn3cncn3)C2)cn1 (stereo not drawn) | 7.015 |
| CCCOC1CCCN(c2ccnc(C(=O)NCc3ccco3)c2)C1 (stereo not drawn) | 6.201 |
| COc1ncccc1C(=O)N(C)Cc1nc(-c2ccccn2)no1 | 0.08907 |
| Nc1nc(CCCNC(=O)c2ccccc2C2CCNC2)cs1 (stereo not drawn) | 16.63 |
| COCCCN(CCOC)C(=O)Nc1ccccc1-n1cccn1 | 144.2 |
| NC(=O)CN1CCC(C(=O)NCc2ccc3nonc3c2)CC1 | -14.82 |
| Cc1ccc(C(=O)N2C[C@@H]3CCCO[C@@H]3[C@H](N3CCOCC3)C2)cn1.O=C(O)C(F)(F)F.O=C(O)C(F)(F)F | -9.984 |
| CNC(=O)NC(=O)CN1CCN(c2ccc(C(=O)OC)cc2)CC1C (stereo not drawn) | 123.3 |
| Cc1nc(N2CCCC2)ncc1-c1cc(O)nc(N2CCCC2)n1 | 3.993 |
| Fc1ccc(-c2noc([C@@H]3Cc4nc[nH]c4CN3)n2)cc1 | -11.77 |
| CC(=O)NCCCC(=O)NC(C)c1nnc2n1CCC2 (stereo not drawn) | 91.49 |
| O=C(CCCc1ccccc1)N1CCCC(n2cncn2)C1 (stereo not drawn) | 103 |

| SMILES | Percent Effect [%] |
| --- | --- |
| O=C(CO)N1CCC(c2ccnc(Nc3cc(C(F)(F)F)ccn3)n2)C1 (stereo not drawn) | 149.1 |
| CN1C2(CCN(Cc3ccc(F)cc3)C2)c2ccccc2S1(=O)=O (stereo not drawn) | 8.528 |
| O=c1[nH]c(CN2CCOC(Cn3cccn3)C2)nc2ccccc12 (stereo not drawn) | 108.3 |
| CCN1CCC12CCN(C(=O)c1ccsc1)C2.O=C(O)C(F)(F)F (stereo not drawn) | -5.276 |
| CC(C)OCCC(=O)NCCC(=O)N1CCN(c2ccccn2)CC1 | 105.6 |
| OCc1c(Cl)ncn1-c1ccccc1 | 94.93 |
| COc1ccc(C(C)NCc2nnc(C)s2)cc1F (stereo not drawn) | -18.95 |
| CC(=O)c1cccc(NC(=O)N(CCO)C2CCc3ccccc32)c1 (stereo not drawn) | 6.805 |
| CN(C)Cc1cnc(C2CCN(C(=O)c3cccc(F)c3)C2)[nH]1 (stereo not drawn) | 98.09 |
| Cc1cc(-c2ccc(C(=O)O)cc2)nc(C2CCN(C(C)C)CC2)n1 | 108.9 |
| Cc1cc(N[C@H](CO)COCc2ccccc2)n2nc(C)cc2n1 | 2.305 |
| Cc1cc(N2CCC(C(=O)NC3CC3)CC2)nc(-c2ccncc2)n1 | 96.2 |
| CCOCC1CC2(CCN(Cc3ccccn3)CC2)CO1 (stereo not drawn) | -6.984 |
| O=C(O)C(F)(F)F.O=C(c1c[nH]cn1)N1CCC(F)(F)C2(CCN(c3cnccn3)C2)C1 (stereo not drawn) | -14.15 |
| COCc1cccc(CNCc2c(C)nn(C)c2N(C)C)c1 | -4.219 |
| CC1CN(C)CCN1C(=O)c1ccn(-c2cccc(Cl)c2)n1 (stereo not drawn) | -2.456 |
| CC(=O)N1CCC(Oc2ccc(Cl)cn2)CC1 | -4.055 |
| CC1COc2ccccc2N1C(=O)c1cscn1 (stereo not drawn) | -0.3654 |
| CC(C)NC(=O)C(C)S(=O)(=O)c1cc2c(cc1Cl)OCCO2 (stereo not drawn) | -0.523 |
| CC(=O)N1CCCC1c1nc(CN(C)C(=O)C(C)C)cc(N(C)C)n1 (stereo not drawn) | 95.56 |
| CCN(CC)CCSc1nnc(N2CCN(c3ccccc3)CC2)s1 | -12.7 |
| CC(C)(C)OC(=O)N1CCC(C(=O)NCCNc2ncccn2)CC1 | 98.46 |
| Cc1ccc(C(=O)N2CCCCC2c2[nH]ncc2S(C)(=O)=O)s1 (stereo not drawn) | 77.94 |

| SMILES | Percent Effect [%] |
| --- | --- |
| O=C(CCc1ccccc1)N1CCC(c2n[nH]c(C3CC3)n2)CC1 | -4.114 |
| COc1ccc(C(C(=O)O)N(C)CCN2CCCC2)c(C)c1 (stereo not drawn) | 0.7603 |
| CC(C)(C)NC(=O)c1ccccc1NC(=O)c1ccncc1 | 2.582 |
| COCCn1ccnc1C1CCN(c2cccc(C(=O)O)n2)CC1 | -10.3 |
| Cn1c(CN2CCOC(Cn3cncn3)C2)nc2ccccc21 (stereo not drawn) | -24 |
| Cc1ccc(F)c(C(=O)NC2CCC(N3C(=O)CCC3=O)CC2)c1 (stereo not drawn) | -6.109 |
| O=C(O)C(F)(F)F.c1ccc(CN2CCOC3(COCCN(c4ncccn4)C3)C2)nc1 (stereo not drawn) | -5.957 |
| Cc1nc(COCc2cnc3n2CCN(C)C3C)cs1.O=C(O)C(F)(F)F (stereo not drawn) | 0.7983 |
| CN(Cc1cnccn1)C(=O)c1ccnc(OC2CCC2)c1 | -12.54 |
| CCc1c(C)nc2ccccc2c1N1CCC(O)CC1 | 26.44 |
| O=C(c1ccc(O)c(Cl)c1)N(Cc1ccncc1)C1CC1 | 5.687 |
| Cc1cc(C(=O)N2CCCN(Cc3cnn(C(C)C)c3)CC2)no1 | 2.122 |
| CCOC(=O)c1n[nH]cc1CN1CCOC(Cc2ccc(F)cc2)C1 (stereo not drawn) | -1.908 |
| CC(C)COC(C)C(=O)NCc1ccccc1 (stereo not drawn) | 129.5 |
| COCCC(=O)N1CCC(c2noc3nc(C)cc(C(F)(F)F)c23)CC1 | 3.825 |
| Cc1ccc2c(c1)c(CNC(=O)C1CCN(CC(N)=O)CC1)nn2C | 11.07 |
| O=C(NCCc1cccs1)[C@H]1CO[C@H]2CCN(C3CCC3)C[C@H]2C1.O=C(O)C(F)(F)F | 119.1 |
| CS(=O)(=O)Cc1nc(CN2CCOc3ccccc3C2)cs1 | 2.526 |
| CN(C)c1nc2c(c(=O)[nH]1)CCN(C(=O)C1CCCO1)C2 (stereo not drawn) | 4.175 |
| O=C(O)C(F)(F)F.O=C(c1cnccn1)N1CCN2C[C@H](OCc3ccccc3)C[C@H]2C1 | 0.9926 |
| c1cc2n(n1)CC(CNCc1ccc(OCC3CC3)nc1)CN2 (stereo not drawn) | 1.128 |
| CCC(C)NC(=O)c1cc(S(=O)(=O)N(C)C)c(C)s1 (stereo not drawn) | 107 |
